Laboratory results as given in PubChem BioAssay (NCATS).
Results filed as inconclusive are left out. Entries that show only a call come without a potency. Calls of active or inactive are those of the source. Calls follow the shape of the dose curve; as a rule, active = well fitted cell-killing curve with a large enough effect; inconclusive = small, poorly fitted or top-dose-only effect, or effect the other way; inactive = no such curve, though single readings can be large or run the other way.

How the values were obtained:
[1] = Viability qHTS for spleen associated tyrosine kinase inhibitor (SYKi) naive MV4-11 cells (AID 1963823); also: nearly all actives have a fitted effect of over 40% in size
How it was run: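 Read-out: CellTiter-Glo luminescence. Exposure: 72 hr, 37 C, 5% CO2, 95% humidity. Cells: MV4-11 without SYK inhibitor history, 500/well, qHTS format.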

[2] = Viability qHTS for spleen associated tyrosine kinase inhibitor (SYKi) drug resistant MV4-11 cells (AID 1963824); also: nearly all actives have a fitted effect of over 35% in size
How it was run: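 SYK-inhibitor-resistant MV4-11 AML cells were seeded at 500 per well onto compound and cultured 72 hours (37 °C, 5% CO2). CellTiter-Glo was then added, and after 10 min at room temperature, luminescence gave viability.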
Potency is read from the fitted curve at half-maximal effect.

Q: Which results are given for CC1(O)CCC2C(C(=O)O)=COC(OC3OC(CO)C(O)C(O)C3OC(=O)/C=C/c3ccc(O)cc3)C21 (stereo not given)?
A: Potency [1]: inactive; Potency [2]: inactive

Q: For CC(N)C1CCC(C(=O)Nc2ccncc2)CC1 (stereo not given), which Potency [1] is on record?
A: inactive

Q: And the Potency [2]?
A: inactive

Q: Which Potency [1] does the source give for O=C(/C=C/c1ccc(O)c(O)c1)O[C@H]1[C@@H]2C=CO[C@@H](O[C@@H]3O[C@H](CO)[C@@H](O)[C@H](O)[C@H]3O)[C@@H]2[C@@]2(CO)O[C@@H]12 here?
A: inactive

Q: What about the Potency [2] of the same compound?
A: inactive

Q: With COC1=CC(=O)O[C@@H](CCc2ccccc2)[C@@H]1O as the compound, how does the Potency [1] read?
A: inactive

Q: What about the Potency [2] of the same compound?
A: inactive

Q: Which results are given for O=C(c1ccc(-c2ccc(Cl)cc2)o1)N(Cc1ccccn1)c1ccc(N2CCNCC2)cc1?
A: Potency [1]: 13 µM (active); Potency [2]: 9.2 µM (active)

Q: Which results are given for C=C(C)C(=O)O[C@H]1[C@H]2C(=C)C(=O)O[C@@H]2C[C@@H](C)/C=C\C(=O)[C@](C)(O)[C@@H]1OC(C)=O?
A: Potency [1]: inactive; Potency [2]: inactive

Q: What does the source list for C=C1C(=O)O[C@@H]2C[C@@H](C)[C@]34C[C@]5(C(=O)O[C@H]6CC(C)=C([C@H](C)CCCO)[C@H](OC(=O)C(C)CC)[C@H]65)[C@@H](C(C)=C3C[C@@H]12)[C@H]4OC(C)=O (stereo not given in full)?
A: Potency [1]: 3.06 µM (active); Potency [2]: 2.43 µM (active)

Q: With CC(=O)c1cc2c(cc1O)OC(C)(C)C=C2 as the compound, how does the Potency [1] read?
A: inactive

Q: What about the Potency [2] of the same compound?
A: inactive

Q: With CCOc1nc2cccc(C(=O)OCc3oc(=O)oc3C)c2n1Cc1ccc(-c2ccccc2-c2noc(O)n2)cc1 as the compound, how does the Potency [1] read?
A: inactive

Q: What about the Potency [2] of the same compound?
A: inactive

Q: Which Potency [1] does the source give for COc1cc(Nc2cnc(C#N)c(O[C@H](C)CN(C)C)n2)ncc1-c1cnn(C)c1 here?
A: 0.934 µM (active)

Q: What about the Potency [2] of the same compound?
A: 1.32 µM (active)

Q: With CC1=CC(=O)C2(OC3OC(C)C(O)C(OC(=O)/C=C/c4ccccc4)C3O)C=COC(OC3OC(CO)C(O)C(O)C3O)C12 (stereo not given) as the compound, how does the Potency [1] read?
A: inactive

Q: And the Potency [2]?
A: inactive

Q: Which Potency [1] does the source give for CC(CO)C1CCC2(C)CC3C(CO)CC(O)C3C(C)(O)C/C=C/12 (stereo not given) here?
A: inactive

Q: What about the Potency [2] of the same compound?
A: inactive

Q: Which results are given for C=C(C)C(=O)OC1CC2(C)OC(=CC2=O)C(=C)CC2OC(=O)C(COC)C12 (stereo not given)?
A: Potency [1]: 1.61 µM (active); Potency [2]: 1.61 µM (active)

Q: What does the source list for COc1c(C)cnc(Cn2cc(C#CCC(C)(C)O)c3c(Cl)nc(N)nc32)c1C?
A: Potency [1]: 0.0116 µM (active); Potency [2]: 0.0206 µM (active)

Q: What does the source list for C=C(C(=O)O)C1CC2=C(C)C(=O)CC2C(C)CC1O (stereo not given)?
A: Potency [1]: 4.61 µM (active); Potency [2]: 3.66 µM (active)

Q: What does the source list for COC(=O)N/N=C/c1c[n+]([O-])c2ccccc2[n+]1[O-]?
A: Potency [1]: inactive; Potency [2]: inactive

Q: With CCN(CC)CCN(Cc1ccc(-c2ccc(C(F)(F)F)cc2)cc1)C(=O)Cn1c(SCc2ccc(F)cc2)nc(=O)c2c1CCC2 as the compound, how does the Potency [1] read?
A: 2.91 µM (active)

Q: What about the Potency [2] of the same compound?
A: 3.26 µM (active)

Q: With Oc1cccc(Nc2ccnc3cc(-c4cccc(CN5CCOCC5)c4)sc23)c1 as the compound, how does the Potency [1] read?
A: 0.291 µM (active)

Q: What about the Potency [2] of the same compound?
A: 0.461 µM (active)

Q: With O=C(/C=C/c1ccc(O)cc1)OC[C@]12O[C@H]1[C@@H](O)[C@@H]1C=CO[C@@H](O[C@@H]3O[C@H](CO)[C@@H](O)[C@H](O)[C@H]3O)[C@@H]12 as the compound, how does the Potency [1] read?
A: inactive

Q: What about the Potency [2] of the same compound?
A: inactive

Q: For C[C@@H]1O[C@@H](OC[C@H]2O[C@@H](OC(CCCCc3ccc(O)cc3)CCc3ccc(O)cc3)[C@H](O)[C@@H](O)[C@@H]2O)[C@H](O)[C@H](O)[C@H]1O (stereo not given in full), which Potency [1] is on record?
A: inactive

Q: What about the Potency [2] of the same compound?
A: inactive

Q: For CC(NC(=O)CC(=O)O)c1nc2ccccc2c(=O)[nH]1 (stereo not given), which Potency [1] is on record?
A: inactive

Q: And the Potency [2]?
A: inactive

Q: What does the source list for C=CC(C)(C)C12C=C(OC)C(=O)N3C(C(C)C)C(=O)NC31N(OC)c1ccccc12 (stereo not given)?
A: Potency [1]: inactive; Potency [2]: 7.09 µM (active)

Q: Which results are given for CC(NC(=O)CC(=O)O)C(=O)Nc1ccccc1C(N)=O (stereo not given)?
A: Potency [1]: inactive; Potency [2]: inactive

Q: With CC1=C(C)C(=O)OC(C(C)C2C(O)CC3C4C5OC5C5(O)CC(OC6OC(CO)C(O)C(O)C6O)CC(O)C5(C)C4CCC32C)C1 (stereo not given) as the compound, how does the Potency [1] read?
A: inactive

Q: And the Potency [2]?
A: inactive

Q: With Fc1ccccc1CNCc1ccc(-c2ccnc3[nH]ccc23)cc1 as the compound, how does the Potency [1] read?
A: 5.17 µM (active)

Q: And the Potency [2]?
A: 9.2 µM (active)

Q: What does the source list for C[C@H]1CC[C@H]2[C@@H](C=C[C@@](C)(O)[C@]2(C)C(=O)CCO)C1?
A: Potency [1]: inactive; Potency [2]: inactive

Q: With CC(C)C(C(=O)N1CCCC1C(=O)O)N(C)C(=O)C(O)Cc1ccccc1 (stereo not given) as the compound, how does the Potency [1] read?
A: inactive

Q: And the Potency [2]?
A: inactive

Q: With N=C(N)c1ccc2nc(-c3cc(CC(=O)NC(CC(=O)O)C(=O)O)cc(-c4cc(S(N)(=O)=O)ccc4O)c3O)[nH]c2c1 (stereo not given) as the compound, how does the Potency [1] read?
A: inactive

Q: What about the Potency [2] of the same compound?
A: inactive

Q: With O=C(O)c1ccc(S(=O)(=O)N(Cc2ccc(OC(F)(F)F)cc2)c2ncc(C(F)(F)F)cc2Cl)cc1 as the compound, how does the Potency [1] read?
A: 20.6 µM (active)

Q: What about the Potency [2] of the same compound?
A: 23.1 µM (active)

Q: With OC/C=C/c1ccc(O[C@@H]2O[C@H](CO)[C@@H](O)[C@H](O)[C@H]2O)cc1 as the compound, how does the Potency [1] read?
A: inactive

Q: And the Potency [2]?
A: inactive
